Assay results published in PubChem BioAssay (NCI).
About 83,000 compounds went through this panel and 20% of them were active in at least one assay; those are over-represented in the sample as a whole.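 Cell lines were cultured in 96-well plates, exposed to a single compound concentration, and assessed for percent growth 48 hours later.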 Active and inactive are the calls of the source. How the source made its calls: active means growth percent below 10; inactive means the rest.

Legend:
Experiment in all cases: NCI-60 one-dose screen, 48 h (100 = growth as untreated, 0 = no growth, -100 = all killed)
Settings in all cases: 10 µM unless noted
NCI-H23 lung = tested on: NCI-H23 lung
NCI-H226 lung = tested on: NCI-H226 lung
HOP-62 NSCLC = tested on: HOP-62 NSCLC
NCI-H460 lung = tested on: NCI-H460 lung
HOP-92 NSCLC = tested on: HOP-92 NSCLC
NCI-H522 lung = tested on: NCI-H522 lung
786-0 renal = tested on: 786-0 renal
COLO 205 colon = tested on: COLO 205 colon
NCI-H322M lung = tested on: NCI-H322M lung
A549/ATCC NSCLC = tested on: A549/ATCC NSCLC

Measured: growth

CN1CCN(Cc2ccc(NC(=O)c3cnc(F)c(C#Cc4cnc(N)c5ncccc45)c3)cc2C(F)(F)F)CC1
active: NCI-H226 lung -14.2% | HOP-92 NSCLC -8.06% | COLO 205 colon -7.96%
inactive: NCI-H23 lung 28.3% | HOP-62 NSCLC 16.6% | NCI-H460 lung 13.1% | NCI-H522 lung 30% | 786-0 renal 29.5%

O=c1[nH]c2cc(Cl)c(Cl)cc2o1
inactive: NCI-H23 lung 108% | NCI-H226 lung 90.5% | NCI-H322M lung 109% | HOP-62 NSCLC 96.8% | NCI-H460 lung 109% | HOP-92 NSCLC 101% | NCI-H522 lung 103% | 786-0 renal 97.1% | COLO 205 colon 123%

COc1ccc(C(=O)/C=C/c2cn(-c3ccccc3)nc2-c2cccc(Nc3ccnc4cc(Cl)ccc34)c2)cc1
inactive: NCI-H23 lung 101% | NCI-H226 lung 95.4% | HOP-62 NSCLC 103% | NCI-H460 lung 96.6% | HOP-92 NSCLC 64.9% | NCI-H522 lung 96.7% | A549/ATCC NSCLC 95.3% | 786-0 renal 99.5% | COLO 205 colon 102%

COc1ccc(C(=O)c2c(N)nc3n2CCCC3)cc1OC
inactive: NCI-H23 lung 109% | NCI-H226 lung 96.9% | HOP-62 NSCLC 102% | NCI-H460 lung 105% | HOP-92 NSCLC 118% | NCI-H522 lung 81.7% | 786-0 renal 100% | COLO 205 colon 107%

Fc1[nH]nc2ccc([C@@H]3Nc4ccc5[nH]ncc5c4[C@H]4C5CCC(C5)[C@@H]34)cc12 (stereo not given in full)
active: COLO 205 colon 9.22%
inactive: NCI-H23 lung 45.2% | NCI-H226 lung 47.5% | HOP-62 NSCLC 37.6% | NCI-H460 lung 11.5% | HOP-92 NSCLC 67.3% | NCI-H522 lung 10.3% | A549/ATCC NSCLC 28% | 786-0 renal 51.9%

CCOC(=O)C1=C(C)NC(SCc2nnc(-c3ccc(Cl)cc3)o2)=NC1c1ccc(Cl)cc1 (stereo not given)
inactive: NCI-H23 lung 78.8% | NCI-H226 lung 69.9% | HOP-62 NSCLC 92.8% | NCI-H460 lung 79% | HOP-92 NSCLC 64.1% | NCI-H522 lung 68.9% | A549/ATCC NSCLC 69% | 786-0 renal 83.4% | COLO 205 colon 79.6%

CCOc1c(C#N)c2c(N)ncnc2n1C1OC(CO)C(O)C1O (stereo not given)
active: NCI-H460 lung 0.566% | NCI-H522 lung -22.4% | A549/ATCC NSCLC 8.54% | COLO 205 colon 8.97%
inactive: NCI-H23 lung 50.6% | NCI-H226 lung 71.8% | HOP-62 NSCLC 76.6% | HOP-92 NSCLC 50.1% | 786-0 renal 76.1%

CCCCCCCCCCCCCCCCOc1ccc(S(=O)(=O)N(C)C)cc1[N+](=O)[O-]
inactive: NCI-H23 lung 97.4% | NCI-H226 lung 104% | HOP-62 NSCLC 49.2% | NCI-H460 lung 118% | HOP-92 NSCLC 46.2% | NCI-H522 lung 94.5% | A549/ATCC NSCLC 98.7% | 786-0 renal 67.3% | COLO 205 colon 114%

CSCCC1NC(=O)C(C(C)=Nc2ccccc2)=C1O (stereo not given)
inactive: NCI-H23 lung 105% | NCI-H226 lung 112% | HOP-62 NSCLC 107% | NCI-H460 lung 114% | HOP-92 NSCLC 108% | NCI-H522 lung 116% | A549/ATCC NSCLC 101% | 786-0 renal 98.9% | COLO 205 colon 105%

CCCCCNCCCCCNc1cc(OC)cc2cccnc12
active: HOP-92 NSCLC 9.38%
inactive: NCI-H23 lung 90.7% | NCI-H226 lung 94% | HOP-62 NSCLC 79.1% | NCI-H460 lung 95.9% | NCI-H522 lung 89.6% | A549/ATCC NSCLC 96.1% | 786-0 renal 83.1% | COLO 205 colon 63.6%

COc1c(B(O)O)cccc1-c1nc2ccc3[nH]ncc3c2c2c1CCCC2
inactive: NCI-H23 lung 15.5% | HOP-92 NSCLC 32.8% | NCI-H522 lung 15.1% | 786-0 renal 25.9%
active: NCI-H226 lung -10.6% | HOP-62 NSCLC 7.22% | NCI-H460 lung 8.49% | A549/ATCC NSCLC 8.01% | COLO 205 colon 4.2%

CCCCN(CCCC)CCC(=O)c1ccc(OC)c2ccccc12
active: HOP-92 NSCLC -13.7%
inactive: NCI-H23 lung 111% | NCI-H226 lung 95.7% | HOP-62 NSCLC 101% | NCI-H460 lung 109% | NCI-H522 lung 90.6% | A549/ATCC NSCLC 80.1% | 786-0 renal 65.5% | COLO 205 colon 60.1%

CC(C)NC(=O)OCC#CCOC(=O)NC(C)C
inactive: NCI-H23 lung 99.6% | NCI-H226 lung 106% | HOP-62 NSCLC 104% | NCI-H460 lung 108% | HOP-92 NSCLC 105% | NCI-H522 lung 89.1% | A549/ATCC NSCLC 96.7% | 786-0 renal 102% | COLO 205 colon 106%
